This is an account of results in PubChem BioAssay (NCI).

Common to all, as to experiment: NCI-60 one-dose screen, 48 h (100 = growth as untreated, 0 = no growth, -100 = all killed)
One experiment relates to HCT-15 colon. As to conditions: 10 µM unless noted.
The subject of a further experiment is HT29 colon. As to conditions: 10 µM unless noted.
For a further experiment, the system named is SNB-75 CNS. As to conditions: 10 µM unless noted.
The subject of another experiment is SNB-19 CNS. As to conditions: 10 µM unless noted.
The next experiment has as its system U251 CNS. Particulars: 10 µM unless noted.
Another experiment deals with PC-3 prostate. As to conditions: 10 µM unless noted.
The test system of a further experiment is SK-MEL-5 melanoma. Particulars: 10 µM unless noted.
In another experiment the test system is UACC-62 melanoma. Particulars: 10 µM unless noted.
Another experiment has as its system LOX IMVI melanoma. As to conditions: 10 µM unless noted.
Another experiment has as its system SK-MEL-28 melanoma. Particulars: 10 µM unless noted.
The subject of the next experiment is SK-MEL-2 melanoma. As to conditions: 10 µM.
A further experiment deals with EKVX NSCLC. Particulars: 10 µM unless noted.
The test system of a further experiment is SN12C renal. As to conditions: 10 µM unless noted.
The test system of another experiment is UO-31 renal. As to conditions: 10 µM unless noted.
In a further experiment the test system is TK-10 renal. Particulars: 10 µM unless noted.
For the next experiment, the system named is ACHN renal. Particulars: 10 µM unless noted.
The next experiment relates to CAKI-1 renal. Particulars: 10 µM unless noted.
The test system of another experiment is CCRF-CEM leukemia. As to conditions: 10 µM unless noted.
The subject of a further experiment is MOLT-4 leukemia. Particulars: 10 µM unless noted.

Molecules are shown by their SMILES. The panel holds about 83,000 compounds, 20% with a hit somewhere; the sample as a whole holds those more often.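 A percent growth of 40 corresponds to 60% growth inhibition; 0 means no net growth; -100 means all cells died. Active threshold: below 10.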 Unmarked numbers belong to inactive results. The source made the active and inactive calls.

Take `COc1ccc(CCCc2c3[n+](cc4c(OC)c(OC)ccc24)CCc2cc4c(cc2-3)OCO4)cc1`: the growth in the experiment on HCT-15 colon was 102%; with HT29 colon it was 47.2%; with SNB-75 CNS it was 88.3%; with SNB-19 CNS, 60.4%; in the experiment on U251 CNS, 40.8%; with PC-3 prostate, 58.2%. Also, the growth in the experiment with SK-MEL-5 melanoma was 39%; with UACC-62 melanoma, 49.7%; with LOX IMVI melanoma it was 57.8%; in the experiment with SK-MEL-28 melanoma it was 63.1%; in the experiment on SK-MEL-2 melanoma, 60.1%; in the experiment on EKVX NSCLC, 78.3%. Moreover, the growth in the experiment with SN12C renal was 69%; in the experiment on UO-31 renal, 93.2%; in the experiment on TK-10 renal, 66.4%; with ACHN renal, 96.2%; in the experiment with CAKI-1 renal, 98.3%; in the experiment on CCRF-CEM leukemia, 64.7%. Also, the growth with MOLT-4 leukemia was 76.8%.

`Cc1nn(-c2nc3ccccc3[nH]2)c2c1C(c1ccc(O)cc1)CC(=O)N2` (configuration not stated): the growth was 70.6% in the experiment on HCT-15 colon; 83.9% in the experiment on HT29 colon; 27.8% in the experiment with SNB-75 CNS; 84.1% with SNB-19 CNS; 76.4% with U251 CNS; 77.7% with PC-3 prostate. Besides, the growth in the experiment with SK-MEL-5 melanoma is 85.3%; with UACC-62 melanoma, 84.9%; in the experiment on LOX IMVI melanoma it was 85.2%; with SK-MEL-28 melanoma it was 80.4%; in the experiment on SK-MEL-2 melanoma, 51%; in the experiment with EKVX NSCLC, 109%. In addition, the growth in the experiment with SN12C renal was 101%; in the experiment with UO-31 renal it was 69.3%; with TK-10 renal it was 86.9%; in the experiment with ACHN renal, 97%; in the experiment with CAKI-1 renal, 89.9%; in the experiment on CCRF-CEM leukemia, 17.7%. Further, the growth in the experiment on MOLT-4 leukemia was -14.4% (active).

As to `C=CCC(=O)N[C@H](/C=C/C(=O)O)Cc1ccc(-c2cc(Cl)cc(Cl)c2)cc1`, the growth is 98.1% with HCT-15 colon; 97.8% in the experiment on HT29 colon; 87% in the experiment on SNB-75 CNS; 97.9% with SNB-19 CNS; 83% with U251 CNS; 80.6% with PC-3 prostate. Also, the growth with SK-MEL-5 melanoma is 95.7%; in the experiment on UACC-62 melanoma, 86.8%; in the experiment on LOX IMVI melanoma, 96.9%; in the experiment with SK-MEL-28 melanoma, 112%; with SK-MEL-2 melanoma, 101%; in the experiment on EKVX NSCLC, 95.9%. Also, the growth in the experiment with SN12C renal was 100%; in the experiment on UO-31 renal, 81%; in the experiment on TK-10 renal, 104%; in the experiment on ACHN renal it was 102%; with CAKI-1 renal, 86.3%; with CCRF-CEM leukemia, 102%. Besides, in the experiment on MOLT-4 leukemia, the growth was 91.2%.

With `O=C(Nc1ccc(N=Nc2ccccc2)cc1)c1cccc2ccccc12`, the growth in the experiment with HCT-15 colon is 21.8%; with HT29 colon it was 35.4%; in the experiment with SNB-75 CNS it was 39.3%; in the experiment on SNB-19 CNS, 67.3%; with U251 CNS it was 63.6%; with PC-3 prostate, 54.8%. Moreover, the growth in the experiment on SK-MEL-5 melanoma is 59%; in the experiment with UACC-62 melanoma, 34.6%; in the experiment with LOX IMVI melanoma, 64.4%; with SK-MEL-28 melanoma it was 67.5%; in the experiment with SK-MEL-2 melanoma it was 56.4%; in the experiment on EKVX NSCLC it was 71.5%. In addition, the growth in the experiment with SN12C renal is 78.8%; in the experiment on UO-31 renal, 68.3%; with TK-10 renal, 76.2%; in the experiment on ACHN renal, 77.5%; in the experiment on CAKI-1 renal it was 70.8%; in the experiment with CCRF-CEM leukemia, 49.8%. In the experiment with MOLT-4 leukemia, the growth is 37.2%.

Regarding `CCOC(=O)C1=C(C)N=C2Sc3cccc(OC)c3N2[C@H]1c1ccccn1`, the growth was 104% in the experiment on HCT-15 colon; 97.3% in the experiment on HT29 colon; 93.7% in the experiment with SNB-75 CNS; 96.8% with SNB-19 CNS; 96.4% in the experiment on U251 CNS; 88.3% in the experiment with PC-3 prostate. Also, the growth in the experiment with SK-MEL-5 melanoma was 101%; in the experiment with UACC-62 melanoma, 87.1%; with LOX IMVI melanoma, 96.7%; in the experiment with SK-MEL-28 melanoma, 119%; with SK-MEL-2 melanoma, 99.3%; with EKVX NSCLC, 85.8%. Besides, the growth was 93.4% with SN12C renal; 75.3% in the experiment on UO-31 renal; 117% in the experiment on TK-10 renal; 101% in the experiment with ACHN renal; 89.2% in the experiment with CAKI-1 renal; 102% with CCRF-CEM leukemia. Moreover, the growth in the experiment with MOLT-4 leukemia is 96.9%.

Consider `C=C1C(=O)O[C@H]2[C@H]1CC/C(CNC(=O)c1cc3cc(OC)ccc3[nH]1)=C\CC[C@@]1(C)O[C@@H]21`, for which the growth was -78.4% (active) with HCT-15 colon; -70.9% (active) with HT29 colon; 51.4% in the experiment on SNB-75 CNS; 44% with SNB-19 CNS; 14.5% in the experiment with U251 CNS; -52.5% (active) in the experiment on PC-3 prostate. Also, the growth in the experiment with SK-MEL-5 melanoma was -39.2% (active); with UACC-62 melanoma it was -66.1% (active); in the experiment on LOX IMVI melanoma it was -93.5% (active); in the experiment on SK-MEL-28 melanoma, -59.3% (active); in the experiment on SK-MEL-2 melanoma, -42.7% (active); in the experiment with EKVX NSCLC, -55.9% (active). The growth was -38.5% (active) in the experiment with SN12C renal; -75.8% (active) with UO-31 renal; -83% (active) with TK-10 renal; -76.2% (active) in the experiment with ACHN renal; -74.1% (active) in the experiment with CAKI-1 renal; -19.3% (active) in the experiment with CCRF-CEM leukemia. In addition, the growth with MOLT-4 leukemia was -31% (active).

In the case of `CCCCCCCC(=O)SCC/C=C/[C@@H]1CC(=O)NCc2cccc(n2)C2=N[C@@](C)(CS2)C(=O)N[C@@H](C(C)C)C(=O)O1`, the growth in the experiment with HCT-15 colon is 2.94% (active); in the experiment on HT29 colon it was 0.997% (active); in the experiment on SNB-75 CNS, 31.3%; with SNB-19 CNS it was 14.3%; with U251 CNS, -32.1% (active); with PC-3 prostate it was 11.5%. Further, the growth with SK-MEL-5 melanoma is -93.9% (active); in the experiment on UACC-62 melanoma, -64.1% (active); in the experiment with LOX IMVI melanoma, -94.3% (active); with SK-MEL-28 melanoma, 1.51% (active); in the experiment with SK-MEL-2 melanoma, -1.86% (active); in the experiment on EKVX NSCLC it was 22.2%. Moreover, the growth was 22.6% in the experiment on SN12C renal; -8.17% (active) in the experiment with UO-31 renal; -16.1% (active) in the experiment on TK-10 renal; -11.8% (active) in the experiment with ACHN renal; -38.8% (active) in the experiment with CAKI-1 renal; 30.6% in the experiment on CCRF-CEM leukemia. Also, in the experiment on MOLT-4 leukemia, the growth was 14.3%.

Regarding `C=C1C(=O)O[C@H]2[C@H]1CC/C(Cn1cc(-c3cc(C)c(C)cc3C)nn1)=C\CC[C@@]1(C)O[C@@H]21`, the growth with HCT-15 colon was -82.6% (active); in the experiment on HT29 colon it was -67.9% (active); in the experiment with SNB-75 CNS, 29%; with SNB-19 CNS, 41.8%; with U251 CNS, 12.8%; with PC-3 prostate it was -69.7% (active). In addition, the growth in the experiment with SK-MEL-5 melanoma was 7.44% (active); in the experiment on UACC-62 melanoma, -82% (active); in the experiment with LOX IMVI melanoma, -95% (active); with SK-MEL-28 melanoma, -76.3% (active); in the experiment with SK-MEL-2 melanoma, -12.9% (active); in the experiment with EKVX NSCLC, -79.9% (active). Besides, the growth was -34.6% (active) in the experiment on SN12C renal; -98.3% (active) with UO-31 renal; -98.9% (active) in the experiment on TK-10 renal; -86.7% (active) in the experiment on ACHN renal; -93.7% (active) in the experiment with CAKI-1 renal; -13.8% (active) with CCRF-CEM leukemia. In addition, the growth in the experiment on MOLT-4 leukemia is -19.2% (active).
